Assay outcomes (PubChem BioAssay)
Shown are actives, neighbours in structure and some others; about 5% of the full set was active somewhere.
EBI2 antag: antagonists of human EBI2 receptor; EBI2 beta-arrestin recruitment, luminescence, 7a,25-OHC stimulated; inhibition, % at 5 µM; hit rate 0.81% among 360,000; in the data active = inhibition above about 38%;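 also: enzyme fragment complementation signal reports receptor beta-arrestin coupling in cells; 0% = agonist plus DMSO wells and 100% = wells without agonist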
Target sequence (P32249 whole entry, looked up, the tested form may be a part): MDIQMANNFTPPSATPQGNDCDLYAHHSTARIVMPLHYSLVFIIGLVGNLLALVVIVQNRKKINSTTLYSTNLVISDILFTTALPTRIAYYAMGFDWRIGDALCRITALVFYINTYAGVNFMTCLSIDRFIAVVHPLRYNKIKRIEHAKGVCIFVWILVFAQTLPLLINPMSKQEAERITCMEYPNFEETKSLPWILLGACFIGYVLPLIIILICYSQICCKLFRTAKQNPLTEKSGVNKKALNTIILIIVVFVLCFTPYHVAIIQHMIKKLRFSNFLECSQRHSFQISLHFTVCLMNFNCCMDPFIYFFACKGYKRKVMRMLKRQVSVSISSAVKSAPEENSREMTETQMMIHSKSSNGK
SENP6 block: blocks the human protease SENP6. Q9GZR1. Recombinant SENP6 catalytic domain, aminoluciferin luminescence. inhibition, % at 10 µM. hit rate 1.8% among 330,000. AID 2599;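 active = inhibition above about 50% at the single tested dose, limit read from the data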;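 also: plate controls were DMSO wells with enzyme for no effect and DMSO wells lacking enzyme for full effect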
SENP8 block-1: blocks the human protease SENP8. purified SENP8, Z-RLRGG-aminoluciferin cleavage, luminescence. inhibition, % at 10 µM. hit rate 1.2% among 330,000; in the data active = inhibition above about 50%
AHR activator: human AHR activation. AHR-responsive luciferase reporter cells, luminescence. activation, % at 5 µM. hit rate 2.5% among 320,000. AID 2796; in the data active = activation above about 47%;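 also: 0% = vehicle wells and 100% = reference agonist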
SENP8 block-2: inhibitors of human SENP8 protease. Q96LD8. recombinant SENP8, Nedd8 substrate fluorescence. inhibition, % at 20 µM. hit rate 0.64% among 360,000; in the data active = inhibition mostly above about 40%, no sharp cut-off; inactive = mostly below about 27%
SENP7 block: inhibitors of human SENP7 protease; Q9BQF6; recombinant SENP7, Z-RLRGG-aminoluciferin luminescence, 40 min; inhibition, % at 5 µM; hit rate 1.5% among 330,000; AID 434973;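 active = inhibition above about 50% at the single test dose, limit read from the data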;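 also: plate controls were DMSO with enzyme for no effect and no enzyme buffer wells for full effect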
SENP8 confirm: confirmation of human SENP8 protease inhibitors; shares compounds with SENP7 block; Recombinant SENP8, Z-RLRGG-aminoluciferin luminescence, 60 min; inhibition, % at 12.5 µM; hit rate 40% among 6,200;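 active = mean inhibition across replicates above about 50%, limit read from the data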
SENP6 conf: confirmation of human SENP6 protease inhibitors. hit rate 58% among 6,200. inhibition, % at 12.5 µM. shares compounds with SENP7 block. recombinant SENP6, Z-RLRGG-aminoluciferin luminescence
SENP7 conf: human SENP7 inhibition, confirmed | shares compounds with SENP7 block | recombinant SENP7, Z-RLRGG-aminoluciferin luminescence, 40 min | inhibition, % at 12.5 µM | hit rate 69% among 6,200 | AID 488917
Casp3 select: selectivity test for SENP inhibitors: human caspase-3 inhibition; shares compounds with SENP7 block; purified caspase-3, Z-DEVD-aminoluciferin luminescence, 60 min; inhibition, % at 12.5 µM; hit rate 60% among 6,200; AID 488918;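 active = mean inhibition above about 50%, limit read from the data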;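 also: plate controls were enzyme with DMSO for no effect and wells without caspase-3 for full effect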
Luc interf: interferes with luciferase luminescence in SENP counter-screen; hit rate 39% among 6,200; inhibition, % at 12.5 µM; Pre-incubated SENP8/Z-RLRGG-aminoluciferin, luciferase luminescence interference; shares compounds with SENP7 block;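 active = mean inhibition above about 50% when retested at one dose, limit read from the data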;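 also: plate controls were DMSO wells with completed reaction for no effect and substrate without enzyme for full effect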
Active calls of the source: *; x = no result shown.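 The calls were made as follows, unless noted: active = mean inhibition above about 50% in the one-dose retest (limit read from the data); inactive = the rest.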

SMILES	EBI2 antag	SENP6 block	SENP8 block-1	AHR activator	SENP8 block-2	SENP7 block	SENP8 confirm	SENP6 conf	SENP7 conf	Casp3 select	Luc interf
Cc1[nH]nc(SCC(=O)N2CCCCCC2)c1[N+](=O)[O-]	-4.4	-15.8	52.2*	1.1	14.3	10.5	97.9*	99.9*	102.9*	98.9*	88.5*
c1cncc(-c2nc3cc4ccccc4cc3[nH]2)c1	4.5	89.8*	89.2*	55.5*	-262.6	0.9	86.7*	89.3*	100.1*	88.5*	61.7*
O=C(COC(=O)c1c[nH]c2ccccc12)Nc1ccccc1	-5.5	11.4	6.6	14.6	-0.2	3.3	x	x	x	x	x
COc1ccc(-c2nc(-n3c(C)c(C(C)=O)c(C(C)=O)c3C)sc2C)cc1OC	-3.0	0.3	4.7	7.7	19.5	8.0	x	x	x	x	x
O=C(Nc1ccccc1)c1cc2ccc3ccccc3c2s1	6.1	16.8	0.2	68.6*	-7.0	69.3*	-6.4	9.2	2.2	34.3	8.4
CC1CCCN(c2ncnc3c2cnn3-c2ccccc2)C1 (configuration not stated)	0.2	64.2*	62.1*	25.8	-0.1	42.3	4.5	40.1	68.2*	43.0	52.7*
CN(C)c1ccc(/C=N/NC(=O)c2ccco2)cc1	5.5	65.4*	26.7	29.1	-290.1	49.1	46.0	48.3	80.8*	83.3*	39.8
COc1ccc(/C=N/NC(=O)c2ccoc2C)cc1OC	-4.1	56.3*	6.0	7.2	20.6	47.4	31.4	28.3	69.8*	79.5*	52.0*
O=c1c2cc(-c3ccccc3)sc2nc2n1CCC2	x	74.5*	68.6*	-1.4	x	72.4*	19.2	68.9*	92.3*	31.1	-3.6
Cc1cc(C(=O)COC(=O)c2cc(O)c3ccccc3c2O)c(C)n1CC1CCCO1 (configuration not stated)	-15.0	x	x	x	-201.4	x	x	x	x	x	x
Cc1ccc(C(=O)/C=C/Nc2ccc3c(c2)OCO3)cc1	25.8	38.2	-3.6	24.8	-30.3	60.2*	14.6	14.8	26.4	22.8	6.3
CN=C1S/C(=C\c2cc(C)n(-c3ccccc3F)c2C)C(=O)N1C	24.0	42.1	62.7*	1.7	-13.7	65.8*	86.2*	87.6*	95.8*	70.1*	74.0*
CCOC(=O)C1(Cc2ccc(OC)cc2)CCN(C(=O)CN2CCCCC2=O)CC1	-5.8	4.0	1.6	0.7	8.3	5.6	x	x	x	x	x
COC1CC(C)C(OC)c2cc(O)cc(c2O)NC(=O)C(C)=CC=CC(C)C(OC(N)=O)C(C)=CC(C)C1OC (configuration not stated)	-1.9	x	x	x	32.1	x	x	x	x	x	x
Cc1ccc(NC(=O)c2cc(C)n(-c3ccccc3)c2C)cc1	15.4	86.2*	66.7*	-15.2	15.9	72.2*	86.0*	85.1*	96.9*	72.8*	42.8
CS(=O)CC(O)(c1ccc(F)cc1)C1CC1 (configuration not stated)	-1.3	x	x	x	4.3	x	x	x	x	x	x
O=C(/C=C/c1ccccc1[N+](=O)[O-])N1CCN(c2ccccc2F)CC1	-3.8	1.4	0.5	1.3	4.9	0.1	x	x	x	x	x
Cc1cccc(-n2ncc3c(N4CCC5(CC4)OCCO5)ncnc32)c1	6.3	-14.3	-13.3	13.6	7.9	-18.3	x	x	x	x	x
O=C(/C=C/c1ccccc1)C1C(=O)c2ccccc2C1=O	-10.2	19.7	3.2	21.3	11.1	23.3	x	x	x	x	x
CN(C)CCSc1nc2cc(S(=O)(=O)N3CCCCC3)ccc2o1	0.8	0.3	0.8	2.4	12.9	-3.4	x	x	x	x	x
Cc1cc([N+](=O)[O-])c2c(c1C)C1C=CCC1C(c1ccccn1)N2 (configuration not stated)	x	22.8	6.0	4.2	x	-3.0	x	x	x	x	x
O=C1/C(=C/c2ccco2)CCC1C1CCCC1 (configuration not stated)	1.6	91.7*	77.5*	-3.3	30.9	73.4*	-2.0	77.0*	95.3*	57.0*	15.7
